TGFb SMAD3 inh = TGF-b pathway inhibition. HepG2 CAGA-GFP TGF-b/SMAD3 reporter, GFP fluorescence, 18 h; TGF-beta stimulated, 500 pg/mL final. Potency, µM (doses to about 46.1 µM), without a hit: at the top dose activity, negative = inhibition, hits mostly inhibitors. 1.2% of 410,000 active. AID 588855; note: % is set by controls: 0 for no effect and ±100 for the full control effect; nearly all actives have a fitted effect of over 65% in size
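First, reporter cells (HEPG2 CAGA-GFP) rested 2 h at 37 degrees C. Next, compounds were pinned in and TGF-beta added to 500 pg/mL final. After 18 h, GFP was imaged per cell and summed per well.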
ATXN2 expr inh = reduces ATXN2 reporter expression in HEK-293 cells; 0.72% of 360,000 active; Potency, µM (highest dose often 57 µM), for the others: at the highest dose activity change, negative = inhibition, actives largely listed as inhibitors; HEK-293 ATXN2-luciferase reporter, luminescence, 24 h; note: % is set by controls: 0 for no effect and ±100 for the full control effect; nearly all actives have a fitted effect of over 55% in size
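qHTS (up to 57 uM final) was run with 24 h compound exposure of reporter cells at 37 °C. Each well was multiplexed: SteadyGlo luminescence measured ATXN2-luciferase expression after a fluorogenic Gly-Phe-AFC viability readout (25 uM final).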
HepG2 tox = HepG2 cytotoxicity, counter-screen for TGF-b inhibitors | HepG2 CAGA-GFP viability, ATP luminescence, 18 h | Potency, µM (series often up to 46.1 µM), inactives show at the top dose activity change, negative = cytotoxicity, most hits filed as cytotoxic | 0.76% of 410,000 active
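CellTiter-Glo luminescence gave cytotoxicity after 18 hours at 37 degrees C. The cells were HepG2 CAGA-GFP in 1% FBS DMEM, stimulated with 500 pg/mL TGF-beta after compound addition. %Activity was normalised to no-cell wells (complete cell-killing) and DMSO (no toxicity), and curves were fitted and classified.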
GLP1R ag = GLP-1 receptor (human) agonism | P43220 | HEK293 GLP-1R CRE-luciferase, luminescence, 4-6 h; cells express a hypersensitive GLP-1R form | Potency, µM (highest dose often 45.6 µM), inactives show at the highest dose activation, hits mostly activators | 0.007% of 380,000 active | AID 624172; note: % of control where 0% means no effect
Target sequence (P43220 whole entry, looked up): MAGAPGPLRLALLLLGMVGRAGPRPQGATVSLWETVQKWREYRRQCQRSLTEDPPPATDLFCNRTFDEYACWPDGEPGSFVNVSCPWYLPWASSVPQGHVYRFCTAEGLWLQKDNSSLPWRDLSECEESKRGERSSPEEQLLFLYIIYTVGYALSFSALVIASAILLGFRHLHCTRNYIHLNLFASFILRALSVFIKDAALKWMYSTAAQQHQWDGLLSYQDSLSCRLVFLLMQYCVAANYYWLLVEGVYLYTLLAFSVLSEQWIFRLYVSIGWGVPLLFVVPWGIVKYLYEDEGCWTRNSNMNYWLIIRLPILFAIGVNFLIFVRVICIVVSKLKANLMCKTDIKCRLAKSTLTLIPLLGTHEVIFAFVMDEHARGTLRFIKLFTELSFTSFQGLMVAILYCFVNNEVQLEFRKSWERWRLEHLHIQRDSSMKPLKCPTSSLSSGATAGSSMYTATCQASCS
GLP-1R inv ag = GLP-1 receptor (human) inverse agonism; P43220; HEK293 GLP-1R CRE-luciferase, luminescence, 24 h; GLP-1R form is constitutively active; Potency, µM (titrated, usually from 38.3 µM), for the others: at the top dose activity change, negative = inhibition, usual class: inhibitors; 1.6% of 410,000 active; AID 624417; note: % is set by controls: 0 for no effect and ±100 for the full control effect; nearly all actives have a fitted effect of over 55% in size
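Seeding at 200 cells/uL, 12 h culture, 24 hr compound treatment, then luciferase reagent and a luminescence read; cells are HEK293 stably expressing a constitutively active GLP-1R plus cAMP-responsive luciferase.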
ATXN viability = viability counter-screen for ATXN expression inhibitors. S2 cells (HEK-293 line with an ATXN2-luciferase reporter) viability, CellTiter-Fluor protease fluorescence, 24 h. Potency, µM (doses to about 56.7 µM), actives largely listed as cytotoxic. 0.49% of 400,000 active; note: nearly all actives have a fitted effect of over 40% in size
The depositor's hits bear a star; i = inactive; u = inconclusive; x = no result shown. The list is not random: actives were taken first. Their share in the collection is about 3.7%. Calls come from the whole dose curve; as a rule, active = well fitted curve in the direction sought with a large enough effect; inconclusive = small, poorly fitted or top-dose-only effect, or another doubt; inactive = no such curve, though single readings can be large; an effect the other way counts as inactive or inconclusive. Potency is the fitted concentration of half-maximal effect.

SMILES	TGFb SMAD3 inh	ATXN2 expr inh	HepG2 tox	GLP1R ag	GLP-1R inv ag	ATXN viability
CCOc1cc(C=C(C(=O)OC)C(=O)OC)ccc1OCc1ccc([N+](=O)[O-])cc1	13µM*	32µM*	-52%	-32%	u	u
O=c1c2cc(F)ccc2sn1-c1ccccc1	11µM*	u	-94%	7%	7%	13µM*
Oc1ccc(C2=Cc3ccc(O)cc3OC2)cc1	x	102%	x	x	x	x
Cc1ccc2cccc(O)c2n1	u	x	-118%	x	x	x
COC(c1ccccc1)(c1ccccc1)[C@H](Oc1nc(C)cc(C)n1)C(=O)O	x	-8%	x	x	x	i
COc1ccccc1C1CN(Cc2cccc3nccnc23)Cc2ccccc2O1 (stereo not given)	x	x	x	x	x	i
NCC1CCN(c2nc3ccccc3c3c2CCCC3)CC1	u	u	13µM*	-1%	u	28µM*
COc1ccc(C(=O)CSc2ccc(-c3ccccc3)nn2)cc1	-8%	-6%	-14%	4%	16%	i
COc1ccccc1-c1cc(C(F)(F)F)nc(S(=O)(=O)CCCC(=O)Nc2cc(OC)c(OC)c(OC)c2)n1	2%	15%	-15%	x	5%	i
COc1cccc2sc(Nc3nnc(-c4cccs4)o3)nc12	-15%	21%	-18%	-23%	u	i
CCc1ccc2oc(-c3cc(NC(=O)COc4ccc(C)cc4)ccc3O)nc2c1	24%	x	21%	x	x	x
CN(C)c1ccc(C=c2c3ccccc3n3c2c2c([n+]3C)CCCC2)cc1	2.5µM*	8.9µM*	-51%	2%	u	22µM*
Cc1cnc(NC(=O)Nc2cc(Br)c(C)cc2OC[C@@H]2CNCCO2)cn1	x	1.2µM*	x	x	x	x
Cc1ccc(CSC(Nc2ccc(F)cc2)=C(C#N)C#N)cc1	7.1µM*	-29%	-16%	-7%	u	i
COC(=O)C1=CN(c2ccc(F)cc2)C(N)=C(C#N)C1c1cccc(OC)c1OC (stereo not given)	x	x	x	x	-15%	x
COC(=O)c1c(OCCN2CCCCC2)cc(=O)n2c1CCN(Cc1cccc3nccnc13)CC2	x	x	x	x	x	i
Cc1ccccc1-c1nc(C(=O)NCC2CCCO2)cc2c1[nH]c1ccccc12 (stereo not given)	-20%	u	-5%	u	10µM*	u
O=C(COc1ccc(-c2ccccc2)cc1)N/N=C/c1cc(O)ccc1Br	13µM*	-6%	-63%	-2%	u	u
COc1ccc2nc3ccccc3[n+]([O-])c2c1	1%	19%	2%	5%	31%	x
O=C(NC1CCN(Cc2ccccc2)CC1)c1cccc(S(=O)(=O)Nc2ccc(F)cc2)c1	-24%	-37%	-28%	0%	7.1µM*	i
Cc1scc(C(=O)N/N=C/c2ccc(OCC(C)C)cc2)c1C	0%	0%	-2%	-4%	8.9µM*	i
COc1ccc2cc3cc(C(=O)N4CCN(Cc5ccc6c(c5)OCO6)CC4)oc3nc2c1	6%	u	-24%	-8%	10µM*	u
CC(C)c1ccc(/C=C/c2[nH]c(=O)[nH]c(=O)c2[N+](=O)[O-])cc1	u	x	16µM*	0%	u	i
Cc1ccc(CCNC(=O)c2c(C)nn(-c3ccc(F)cc3)c2-n2cccc2)cc1	u	-24%	-21%	25%	6.3µM*	u
